Test results as given in PubChem BioAssay.
Values joined by “and” are separate entries in the source; they are usually repeats but may differ in a detail not shown here. Identical values can stand only once. For some of these results: Results with a measured potency or affinity are listed apart. Active and inactive are the calls of the source.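 How the source made its calls, unless noted: active means compounds whose cell count with miR-34 switched on is under 0.7 times the count with it off; inactive means the rest.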

Legend:
[1] = blockers of polyQ-driven CASP3 activation – cell-based (AID 1583); settings: polyglutamine-induced caspase-3 activation, cell assay; stronger effect = higher value;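 tested at 10 µM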
[2] = yeast 75Q aggregation reduction – 75Q-TubU reporter (AID 1593); settings: Yeast 75Q polyglutamine aggregation reporter
[3] = restoration of touch response, mutant HTT neurons – whole organism, C. elegans mechanosensory neurons, N-terminal huntingtin (AID 1599); settings: C. elegans polyQ-huntingtin mechanosensory neurons, stronger effect = higher value
[4] = blockers of cytochrome c efflux from mitochondria – biochemical, purified mitochondria (AID 1603); settings: stronger effect = lower value;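 further: mouse liver mitochondria challenged with calcium chloride; signal normalized to the plate average as 100%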
[5] = polyglutamine aggregate formation blockers (AID 1604); settings: polyglutamine-induced protein aggregation inhibition assay; stronger effect = higher value; tested at 2.5 µM
[6] = glutamate transport activators, MN-1 cells, MN-1 cell line (AID 1612); settings: MN-1 motor neuron cells, stronger effect = higher value;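 further: tested at 1 µM final; 0% = mean of DMSO vehicle wells on each plate; positive means more glutamate uptake than control and negative means less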
[7] = GFP-Q80 aggregate reduction, neuronal-like cells, cell-based, NGF-treated PC12, GFPQ80 (AID 1614); settings: PC12 NGF-treated GFP-polyQ80 inclusion reduction;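 further: lower means fewer inclusions and 0 means no inclusions at all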
[8] = 75Q-TubH aggregate inhibition, S. cerevisiae, yeast (AID 1616); settings: S. cerevisiae 75Q-TubH polyglutamine aggregation suppression; stronger effect = higher value
[9] = compounds altering circadian rhythm period length – cell-based, LOPAC library, luminescence reporter (AID 2774; call rule not given here;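 further: values are relative to mean of DMSO wells on each plate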); settings: circadian reporter cells, at 7 µM, actives lie on both sides
[10] = P. berghei load reduction in hepatocytes – cell-based, HepG2, luciferase luminescence, HepG2 viability, primary screen (AID 624349; in the data active means parasite load remaining mostly below about 12%, no sharp cut-off; inactive means mostly above about 10%;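 further: 100% = mean of DMSO negative control wells on the same plate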); settings: P. berghei liver stage in HepG2, luciferase luminescence, concentration not given here; parasite load remaining: stronger effect = lower value; viability: measured here: HepG2 viability without parasites
[11] = tested on: Hepatitis C virus NS3 helicase; assay: blockers of NS3h binding to ssDNA – biochemical, fluorescence polarization, LOPAC1280 library, primary screen (AID 687035; in the data active means inhibition above about 37%); settings: Purified HCV NS3 helicase, Cy5-dT15 ssDNA binding fluorescence polarization; stronger effect = higher value; concentration not given here
[12] = compounds altering Cy5-DNA-NS3h complex signal – biochemical, LOPAC1280, artefact control for HCV NS3 helicase inhibitor project (AID 687037; call rule not given here); settings: Cy5-DNA-NS3h complex fluorescence interference counterscreen
[13] = EMT-state selective cytotoxicity in co-culture – imaging, PC-3E GFP, TEM4-18 mCherry, primary screen (AID 1345086;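 active means compounds killing one labelled cell type while sparing the other, by normalised counts and ratio limits, not self-fluorescent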;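 on all read-outs here: cells exposed to compound for 72 h before imaging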;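 on red/green cell ratio (normalised): normalised mesenchymal count divided by normalised epithelial count so high means epithelial killing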); settings: PC-3E GFP / TEM4-18 mCherry co-culture, imaging cell counts, at 1 µM; for red/green cell ratio (normalised): actives lie on both sides, counts scaled to control wells, 1 = unselective
[14] = viability loss with induced miR-34 in A549 – imaging, A549 dox-inducible miR-34, nuclei and caspase counts, primary screen (AID 1347080); settings: A549 miR-34 inducible, Hoechst nuclei count, 48 h
[15] = blockers of cellular phospholipid synthesis – cell-based, LOPAC library, screen 4, primary screen (AID 1347384; call rule not given here); settings: animal cells, phospholipid biosynthesis inhibition screen; at 10 µM
[16] = galactose survival enhancers in mitochondrial complex I cybrids – cell-based, galactose medium, ATP luminescence, primary screen (AID 1645843;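 active means z-score of at least 1.8 in each of two replicates, scored against plate mean and spread of sample wells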;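 further: positive z means more ATP and so rescue of galactose-driven cybrid death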); settings: complex I mutant cybrid cells, 72 h, stronger effect = higher value
[17] = MELAS cybrid and Rieske KO viability enhancers – cell-based, MELAS cybrids, Rieske KO mouse fibroblasts, CellTiter-Glo, primary screen (AID 1508586;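 active means mean z-score across replicates of 1.96 or higher in either the MELAS or the Rieske mutant cell line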;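 further: z relative to plate mean and SD of compound and empty wells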); settings: low glucose
[18] = target: NAD(+) hydrolase SARM1 (Homo sapiens) (UniProt Q6SZW1); assay: blocking NAD cleavage by SARM1 SAM-TIR – cell lysate, NAD-Glo luminescence (AID 1508614;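 active means compound whose remaining NAD level is above about 45 nM, limit read from the data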); settings: SAM-TIR HEK293T lysate NADase, at 1 µM, stronger effect = higher value
[19] = target: Mitogen-activated protein kinase 7 (Homo sapiens) (UniProt Q13164); assay: Gal4-ERK5 driven luciferase induction – cell-based, HTS, primary screen (AID 1508626;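 active means luciferase signal above three times the same-plate solvent-only control wells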;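 further: luciferase driven by Gal4-ERK5 fusion binding five Gal4 sites before minimal TATA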); settings: HeLa Gal4-ERK5 transactivation, 18 h, at 5 µM, stronger effect = higher value
[20] = compounds altering viability of human ES cells (AID 493140; call rule not given here;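 further: cells exposed to compounds for four days before counting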); settings: human embryonic stem cell survival screen; stronger effect = higher value
[21] = measured here: epithelial PC-3E GFP cell survival
[22] = measured here: mesenchymal TEM4-18 mCherry cell survival
[23] = stronger effect = lower value, cell number ratio, induced over uninduced
[24] = measured here: relative caspase fold change +Dox/-Dox
[25] = measured here: total cells with miR-34 induction, stronger effect = lower value
[26] = measured here: total cells without miR-34 induction
[27] = MELAS cybrid survival, CellTiter-Glo 48 h, stronger effect = higher value
[28] = Rieske KO mouse fibroblast survival, CellTiter-Glo 72 h

Sequence of Mitogen-activated protein kinase 7 (Homo sapiens) (Q13164 whole entry, looked up, the tested form may be a part): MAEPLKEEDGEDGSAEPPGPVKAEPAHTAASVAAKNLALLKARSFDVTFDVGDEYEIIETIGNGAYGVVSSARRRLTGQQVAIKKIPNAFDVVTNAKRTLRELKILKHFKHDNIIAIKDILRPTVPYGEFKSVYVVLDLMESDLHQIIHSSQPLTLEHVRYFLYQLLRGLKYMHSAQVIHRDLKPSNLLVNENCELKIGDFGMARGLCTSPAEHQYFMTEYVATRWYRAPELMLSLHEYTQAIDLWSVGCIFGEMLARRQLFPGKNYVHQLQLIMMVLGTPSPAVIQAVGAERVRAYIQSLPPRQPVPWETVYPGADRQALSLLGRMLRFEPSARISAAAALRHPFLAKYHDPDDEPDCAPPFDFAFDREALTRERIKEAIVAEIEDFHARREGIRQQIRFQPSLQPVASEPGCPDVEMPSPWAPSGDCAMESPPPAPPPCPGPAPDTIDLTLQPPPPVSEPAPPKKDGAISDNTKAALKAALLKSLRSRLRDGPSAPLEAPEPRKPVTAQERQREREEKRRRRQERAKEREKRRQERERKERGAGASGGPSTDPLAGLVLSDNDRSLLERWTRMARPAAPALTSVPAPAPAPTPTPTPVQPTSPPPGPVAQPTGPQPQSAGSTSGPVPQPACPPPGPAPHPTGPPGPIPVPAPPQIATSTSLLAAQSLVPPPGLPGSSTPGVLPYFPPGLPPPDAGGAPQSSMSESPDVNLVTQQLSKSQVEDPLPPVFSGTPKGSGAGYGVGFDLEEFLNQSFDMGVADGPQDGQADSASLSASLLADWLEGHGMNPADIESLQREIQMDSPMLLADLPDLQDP
Sequence of NAD(+) hydrolase SARM1 (Homo sapiens) (Q6SZW1 whole entry, looked up, the tested form may be a part): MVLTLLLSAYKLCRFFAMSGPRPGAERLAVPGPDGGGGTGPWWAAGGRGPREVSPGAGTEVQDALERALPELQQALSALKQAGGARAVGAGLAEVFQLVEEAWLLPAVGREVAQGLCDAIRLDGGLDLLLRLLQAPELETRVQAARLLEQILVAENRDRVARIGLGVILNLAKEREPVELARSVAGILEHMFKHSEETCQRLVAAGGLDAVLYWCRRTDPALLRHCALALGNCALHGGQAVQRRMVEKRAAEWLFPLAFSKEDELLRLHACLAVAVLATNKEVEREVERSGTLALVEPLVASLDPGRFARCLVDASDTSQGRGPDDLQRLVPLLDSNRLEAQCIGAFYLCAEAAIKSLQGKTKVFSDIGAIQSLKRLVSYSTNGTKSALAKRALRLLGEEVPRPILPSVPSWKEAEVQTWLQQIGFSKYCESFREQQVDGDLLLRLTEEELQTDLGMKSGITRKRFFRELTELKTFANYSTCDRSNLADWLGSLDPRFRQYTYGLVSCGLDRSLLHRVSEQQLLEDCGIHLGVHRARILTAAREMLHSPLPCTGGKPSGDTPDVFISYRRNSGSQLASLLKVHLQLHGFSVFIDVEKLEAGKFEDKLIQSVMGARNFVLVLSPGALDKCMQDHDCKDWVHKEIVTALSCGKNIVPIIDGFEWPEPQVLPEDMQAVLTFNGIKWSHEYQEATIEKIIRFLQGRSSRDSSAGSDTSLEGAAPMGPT

O=C(O)C1CCCNC1 (centres undefined)
inhibition [1]: 28% | score [2]: 2.59 | rescue above control [3]: -9.05 | cytochrome c release ratio [4]: 1.08 | inhibition of aggregation [5]: 41.5% | glutamate uptake change [6]: -1.16% | inclusion score [7]: 2 | aggregation suppression score [8]: 1.59 | period change [9]: 0.19 h (inactive) | parasite load remaining [10]: 89.7% (inactive) | viability [10]: 95.9% | inhibition [11]: 0% (inactive) | fluorescence ratio (interference) [12]: 0.9 (inactive) | red/green cell ratio (normalised) [13]: 0.84 (inactive) | normalised cell number [13, 21]: 1.28 | normalised cell number [13, 22]: 1.08 | fold change [14, 23]: 0.976 (inactive) and 0.953 (inactive) | fold change [14, 24]: 1.22 and 0.942 | cell count [14, 25]: 9840 and 8650 | cell count [14, 26]: 10100 and 9080 | outcome [15]: inactive | z-score [16]: 0.695 (inactive)

O=C(O)c1ccccc1
parasite load remaining [10]: 29.9% (inactive) | viability [10]: 83.9% | red/green cell ratio (normalised) [13]: 1.1 (inactive) | normalised cell number [13, 21]: 1.23 | normalised cell number [13, 22]: 1.35 | fold change [14, 23]: 0.957 (inactive) and 0.932 (inactive) | fold change [14, 24]: 0.544 and 1.69 | cell count [14, 25]: 8250 and 11300 | cell count [14, 26]: 8620 and 12100 | z-score [17, 27]: -0.248 (inactive) | z-score [17, 28]: -0.209 | remaining NAD [18]: 10 nM (inactive) | luciferase signal [19]: 36 AU (inactive)

CCC(NC(C)C)C(O)c1ccc(O)c(O)c1 (centres undefined)
period change [9]: 0.18 h (inactive) | survival [20]: 6.67 (inactive) | parasite load remaining [10]: 55.9% (inactive) and 47.9% (inactive) | viability [10]: 94.3% and 104% | inhibition [11]: -1% (inactive) | fluorescence ratio (interference) [12]: 0.9 (inactive) | red/green cell ratio (normalised) [13]: 1.04 (inactive) | normalised cell number [13, 21]: 0.9 | normalised cell number [13, 22]: 0.93 | fold change [14, 23]: 1.08 (inactive) and 0.894 (inactive) and 0.889 (inactive) | fold change [14, 24]: 0.697 and 1.09 and 4.01 | cell count [14, 25]: 10800 and 8990 and 12000 | cell count [14, 26]: 9990 and 10100 and 13500 | outcome [15]: inactive | z-score [17, 27]: -0.772 (inactive) | z-score [17, 28]: -0.513 | remaining NAD [18]: 10 nM (inactive) | luciferase signal [19]: 212 AU (inactive) | z-score [16]: -1.29 (inactive)

O=C(O)c1ccccc1Nc1ccccc1
period change [9]: -0.04 h (inactive) | inhibition [11]: 0% (inactive) | fluorescence ratio (interference) [12]: 0.9 (inactive) | red/green cell ratio (normalised) [13]: 0.96 (inactive) | normalised cell number [13, 21]: 1.09 | normalised cell number [13, 22]: 1.05 | fold change [14, 23]: 1.06 (inactive) and 0.981 (inactive) | fold change [14, 24]: 2.67 and 0.812 | cell count [14, 25]: 10300 and 5440 | cell count [14, 26]: 9720 and 5550 | outcome [15]: inactive | luciferase signal [19]: 24 AU (inactive) | z-score [16]: 2.06 (active)

NCCCC(N)C(=O)O (centres undefined)
red/green cell ratio (normalised) [13]: 1.03 (inactive) | normalised cell number [13, 21]: 0.99 | normalised cell number [13, 22]: 1.02 | fold change [14, 23]: 0.906 (inactive) | fold change [14, 24]: 0.95 | cell count [14, 25]: 8560 | cell count [14, 26]: 9450

C[C@@H]1CC2C3CCC4=CC(=O)C=C[C@]4(C)[C@@]3(F)[C@@H](O)C[C@]2(C)[C@@]1(O)C(=O)CO (some centres undefined)
inhibition [1]: -20.4% | score [2]: 1.07 | rescue above control [3]: -7.18 | cytochrome c release ratio [4]: 0.84 | inhibition of aggregation [5]: 31.7% | glutamate uptake change [6]: 53.3% | inclusion score [7]: 2 | aggregation suppression score [8]: 1.35 | parasite load remaining [10]: 152% (inactive) and 64.1% (inactive) | viability [10]: 77.2% and 87.1% | red/green cell ratio (normalised) [13]: 1.24 (inactive) | normalised cell number [13, 21]: 1.34 | normalised cell number [13, 22]: 1.66 | fold change [14, 23]: 0.825 (inactive) | fold change [14, 24]: 2.2 | cell count [14, 25]: 7310 | cell count [14, 26]: 8850

N=C(N)c1ccc(N=NNc2ccc(C(=N)N)cc2)cc1 (tested in a mixture with another compound)
red/green cell ratio (normalised) [13]: 0.86 (inactive) | normalised cell number [13, 21]: 1.06 | normalised cell number [13, 22]: 0.91 | fold change [14, 23]: 0.828 (inactive) and 0.804 (inactive) | fold change [14, 24]: 1.35 and 1.21 | cell count [14, 25]: 6360 and 8020 | cell count [14, 26]: 7680 and 9970 | z-score [17, 27]: 6.02 (active) | z-score [17, 28]: 5.36 | remaining NAD [18]: 10 nM (inactive)

CCCCC[C@H](CC(=O)NO)C(=O)N[C@H](C(=O)N1CCC[C@H]1CO)C(C)C
inhibition [1]: -22.9% | score [2]: 1.1 | rescue above control [3]: 7.47 | cytochrome c release ratio [4]: 0.78 | inhibition of aggregation [5]: 14.3% | glutamate uptake change [6]: 9.77% | inclusion score [7]: 2 | aggregation suppression score [8]: 1.26 | period change [9]: -0.03 h (inactive) | inhibition [11]: 0% (inactive) | fluorescence ratio (interference) [12]: 1.1 (inactive) | red/green cell ratio (normalised) [13]: 0.91 (inactive) | normalised cell number [13, 21]: 1.02 | normalised cell number [13, 22]: 0.93 | fold change [14, 23]: 2.17 (inactive) | fold change [14, 24]: 1.05 | cell count [14, 25]: 6800 | cell count [14, 26]: 3130 | outcome [15]: inactive | luciferase signal [19]: 192 AU (inactive) | z-score [16]: 2.42 (inactive)

Cc1cc2nc3c(=O)[nH]c(=O)nc-3n(C[C@@H](O)[C@@H](O)[C@@H](O)COP(=O)(O)O)c2cc1C
red/green cell ratio (normalised) [13]: 1.01 (inactive) | normalised cell number [13, 21]: 1.03 | normalised cell number [13, 22]: 1.04 | fold change [14, 23]: 0.895 (inactive) | fold change [14, 24]: 1.15 | cell count [14, 25]: 8530 | cell count [14, 26]: 9530

c1ccc(C2CN3CCSC3=N2)cc1 (centres undefined)
period change [9]: 0.075 h (inactive) | survival [20]: 5.17 (inactive) and 92.1 (inactive) | parasite load remaining [10]: 183% (inactive) and 71.5% (inactive) | viability [10]: 108% and 76.2% | inhibition [11]: -2% (inactive) | fluorescence ratio (interference) [12]: 1 (inactive) | red/green cell ratio (normalised) [13]: 1.29 (inactive) and 1 (inactive) | normalised cell number [13, 21]: 0.85 and 1.04 | normalised cell number [13, 22]: 1.1 and 1.05 | fold change [14, 23]: 0.894 (inactive) and 0.914 (inactive) and 0.823 (inactive) | fold change [14, 24]: 2.54 and 0.996 and 1.2 | cell count [14, 25]: 8980 and 9120 and 8770 | cell count [14, 26]: 10000 and 9980 and 10700 | outcome [15]: inactive | z-score [17, 27]: 0.49 (inactive) | z-score [17, 28]: 0.36 | remaining NAD [18]: 10 nM (inactive) | z-score [16]: 0.64 (inactive)

CC1(C)S[C@@H]2[C@H](NC(=O)COc3ccccc3)C(=O)N2[C@H]1C(=O)O
inhibition [1]: 4.98% | score [2]: 1.39 | rescue above control [3]: 1.16 | cytochrome c release ratio [4]: 0.65 | inhibition of aggregation [5]: 70.1% | glutamate uptake change [6]: -6.22% | inclusion score [7]: 2 | aggregation suppression score [8]: 0.899 | parasite load remaining [10]: 89.7% (inactive) and 64.4% (inactive) and 28.3% (inactive) | viability [10]: 71.1% and 91.3% and 70.5% | red/green cell ratio (normalised) [13]: 1.2 (inactive) | normalised cell number [13, 21]: 0.81 | normalised cell number [13, 22]: 0.98 | fold change [14, 23]: 0.943 (inactive) and 0.879 (inactive) | fold change [14, 24]: 0.921 and 0.998 | cell count [14, 25]: 11800 and 10100 | cell count [14, 26]: 12500 and 11500 | z-score [17, 27]: 0.0944 (inactive) | z-score [17, 28]: 0.173 | remaining NAD [18]: 10 nM (inactive) | luciferase signal [19]: 64 AU (inactive) | z-score [16]: 0.895 (inactive)
